Assay [1] deals with Fibroblast growth factor receptor 4 (Homo sapiens) (UniProt P22455). Conditions: at 1 µM.
For assay [2], the target named is Tyrosine-protein kinase Fgr (Homo sapiens) (UniProt P09769). Conditions: at 0.1 µM.
Assay [3] shares this target. Particulars: at 1 µM.
For assay [4], the target named is Vascular endothelial growth factor receptor 1 (Homo sapiens) (UniProt P17948). Conditions: at 0.1 µM.
Assay [5] has the same target. Particulars: at 1 µM.
The target in assay [6] is Receptor-type tyrosine-protein kinase FLT3 (Homo sapiens) (UniProt P36888). Conditions: at 0.1 µM.
The target is the same in assay [7]. Conditions: at 1 µM.
In assay [8] the test system is T1, Receptor-type tyrosine-protein kinase FLT3 (Homo sapiens), P36888 [D835Y].
T1 sequence (whole entry): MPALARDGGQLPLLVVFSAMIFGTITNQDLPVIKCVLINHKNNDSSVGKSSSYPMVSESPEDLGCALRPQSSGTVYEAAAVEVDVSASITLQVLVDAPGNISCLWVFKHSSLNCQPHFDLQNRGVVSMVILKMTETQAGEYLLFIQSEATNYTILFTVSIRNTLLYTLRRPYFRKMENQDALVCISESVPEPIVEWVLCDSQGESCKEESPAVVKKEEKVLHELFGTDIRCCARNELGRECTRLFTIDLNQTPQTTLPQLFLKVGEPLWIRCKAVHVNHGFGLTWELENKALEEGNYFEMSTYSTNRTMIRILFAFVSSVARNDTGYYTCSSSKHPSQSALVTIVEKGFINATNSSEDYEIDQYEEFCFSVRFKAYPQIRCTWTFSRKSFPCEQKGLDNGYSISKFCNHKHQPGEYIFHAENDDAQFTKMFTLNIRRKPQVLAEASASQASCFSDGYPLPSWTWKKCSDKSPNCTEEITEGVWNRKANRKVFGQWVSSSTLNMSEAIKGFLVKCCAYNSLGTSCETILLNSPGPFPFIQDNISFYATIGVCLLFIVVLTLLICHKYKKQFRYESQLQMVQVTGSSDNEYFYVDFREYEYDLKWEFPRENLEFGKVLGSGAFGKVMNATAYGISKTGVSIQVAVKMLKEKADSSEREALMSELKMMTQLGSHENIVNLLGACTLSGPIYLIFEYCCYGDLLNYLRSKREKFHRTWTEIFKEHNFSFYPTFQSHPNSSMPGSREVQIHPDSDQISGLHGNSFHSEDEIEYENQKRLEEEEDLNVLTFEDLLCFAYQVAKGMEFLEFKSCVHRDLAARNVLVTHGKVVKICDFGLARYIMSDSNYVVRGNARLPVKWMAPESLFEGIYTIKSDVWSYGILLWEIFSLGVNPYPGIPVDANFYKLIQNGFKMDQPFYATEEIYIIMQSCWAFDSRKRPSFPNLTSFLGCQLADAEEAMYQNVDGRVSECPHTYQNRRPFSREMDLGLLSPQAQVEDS
Conditions: at 0.1 µM.

The target in assay [9] is Non-receptor tyrosine-protein kinase TYK2 (Homo sapiens) (UniProt P29597). Conditions: at 1 µM.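 Also: values are mean percent inhibition of TYK2 kinase.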
Assay [10] addresses T2, Tyrosine-protein kinase receptor TYRO3 (Homo sapiens) (UniProt Q06418).
T2 sequence (whole entry): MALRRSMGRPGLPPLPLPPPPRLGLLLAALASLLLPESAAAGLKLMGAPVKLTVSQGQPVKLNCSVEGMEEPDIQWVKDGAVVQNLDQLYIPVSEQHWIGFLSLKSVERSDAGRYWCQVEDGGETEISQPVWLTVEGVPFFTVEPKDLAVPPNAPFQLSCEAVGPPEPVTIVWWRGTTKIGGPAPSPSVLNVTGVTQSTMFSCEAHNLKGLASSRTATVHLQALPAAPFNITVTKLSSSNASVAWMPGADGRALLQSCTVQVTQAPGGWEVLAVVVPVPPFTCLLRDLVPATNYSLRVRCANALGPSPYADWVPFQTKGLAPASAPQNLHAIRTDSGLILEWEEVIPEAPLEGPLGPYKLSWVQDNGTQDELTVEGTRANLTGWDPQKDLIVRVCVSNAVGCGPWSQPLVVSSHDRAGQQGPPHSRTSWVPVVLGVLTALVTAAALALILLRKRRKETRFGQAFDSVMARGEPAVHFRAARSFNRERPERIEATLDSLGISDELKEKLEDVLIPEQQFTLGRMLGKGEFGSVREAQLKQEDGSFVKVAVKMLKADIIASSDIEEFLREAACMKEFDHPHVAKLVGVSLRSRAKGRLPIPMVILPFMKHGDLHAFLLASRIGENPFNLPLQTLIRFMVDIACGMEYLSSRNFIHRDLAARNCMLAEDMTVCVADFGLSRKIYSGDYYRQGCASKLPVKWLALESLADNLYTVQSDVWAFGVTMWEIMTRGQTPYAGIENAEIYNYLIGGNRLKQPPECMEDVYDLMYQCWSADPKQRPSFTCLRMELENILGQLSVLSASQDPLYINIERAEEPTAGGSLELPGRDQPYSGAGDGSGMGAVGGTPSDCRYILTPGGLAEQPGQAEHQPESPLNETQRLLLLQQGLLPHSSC
Conditions: at 0.1 µM.

The target of assay [11] is T2, Tyrosine-protein kinase receptor TYRO3 (Homo sapiens). Conditions: at 1 µM.
For assay [12], the target named is Tyrosine-protein kinase Yes (Homo sapiens) (UniProt P07947). Conditions: at 0.1 µM.
Tyrosine-protein kinase Yes (Homo sapiens), sequence (P07947 2-543 limits assumed): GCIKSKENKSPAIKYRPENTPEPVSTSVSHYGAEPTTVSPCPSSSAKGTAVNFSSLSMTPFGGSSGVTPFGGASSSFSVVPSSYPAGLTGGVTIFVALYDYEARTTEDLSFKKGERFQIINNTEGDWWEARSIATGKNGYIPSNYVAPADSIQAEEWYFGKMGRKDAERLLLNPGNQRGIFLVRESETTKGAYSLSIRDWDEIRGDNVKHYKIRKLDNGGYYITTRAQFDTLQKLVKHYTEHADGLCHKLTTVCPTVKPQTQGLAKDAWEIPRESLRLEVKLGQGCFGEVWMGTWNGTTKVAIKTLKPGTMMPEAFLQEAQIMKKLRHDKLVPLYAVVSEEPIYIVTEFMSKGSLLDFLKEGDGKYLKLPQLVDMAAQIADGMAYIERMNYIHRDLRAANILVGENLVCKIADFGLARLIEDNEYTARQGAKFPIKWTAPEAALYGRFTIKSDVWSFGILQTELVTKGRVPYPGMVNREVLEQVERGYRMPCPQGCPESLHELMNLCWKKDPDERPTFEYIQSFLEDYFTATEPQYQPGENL
Assay [13] shares this target. Particulars: at 1 µM.
Assay [14] deals with T3, Tyrosine-protein kinase ZAP-70 (Homo sapiens) (UniProt P43403).
T3 sequence (whole entry): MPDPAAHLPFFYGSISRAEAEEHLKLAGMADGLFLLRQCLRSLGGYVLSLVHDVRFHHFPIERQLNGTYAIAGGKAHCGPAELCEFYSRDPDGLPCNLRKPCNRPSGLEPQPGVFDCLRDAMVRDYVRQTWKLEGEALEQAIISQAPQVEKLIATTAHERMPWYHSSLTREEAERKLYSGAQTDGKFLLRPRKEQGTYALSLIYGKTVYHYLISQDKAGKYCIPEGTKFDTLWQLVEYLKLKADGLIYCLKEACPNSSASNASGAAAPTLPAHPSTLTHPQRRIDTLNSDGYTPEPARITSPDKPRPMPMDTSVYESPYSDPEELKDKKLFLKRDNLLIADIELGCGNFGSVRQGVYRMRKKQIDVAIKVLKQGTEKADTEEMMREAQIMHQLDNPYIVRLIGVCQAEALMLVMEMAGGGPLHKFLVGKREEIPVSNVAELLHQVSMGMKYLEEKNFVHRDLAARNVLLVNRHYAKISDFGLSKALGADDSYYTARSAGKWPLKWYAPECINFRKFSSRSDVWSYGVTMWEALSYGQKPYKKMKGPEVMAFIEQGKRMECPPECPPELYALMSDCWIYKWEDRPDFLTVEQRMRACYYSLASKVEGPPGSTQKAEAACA
Conditions: at 0.1 µM.

Assay [15] concerns the target T3, Tyrosine-protein kinase ZAP-70 (Homo sapiens). Particulars: at 1 µM.
Assay [16] deals with RAF proto-oncogene serine/threonine-protein kinase (Homo sapiens) (UniProt P04049). Conditions: at 0.1 µM.
RAF proto-oncogene serine/threonine-protein kinase (Homo sapiens), sequence (P04049 whole entry): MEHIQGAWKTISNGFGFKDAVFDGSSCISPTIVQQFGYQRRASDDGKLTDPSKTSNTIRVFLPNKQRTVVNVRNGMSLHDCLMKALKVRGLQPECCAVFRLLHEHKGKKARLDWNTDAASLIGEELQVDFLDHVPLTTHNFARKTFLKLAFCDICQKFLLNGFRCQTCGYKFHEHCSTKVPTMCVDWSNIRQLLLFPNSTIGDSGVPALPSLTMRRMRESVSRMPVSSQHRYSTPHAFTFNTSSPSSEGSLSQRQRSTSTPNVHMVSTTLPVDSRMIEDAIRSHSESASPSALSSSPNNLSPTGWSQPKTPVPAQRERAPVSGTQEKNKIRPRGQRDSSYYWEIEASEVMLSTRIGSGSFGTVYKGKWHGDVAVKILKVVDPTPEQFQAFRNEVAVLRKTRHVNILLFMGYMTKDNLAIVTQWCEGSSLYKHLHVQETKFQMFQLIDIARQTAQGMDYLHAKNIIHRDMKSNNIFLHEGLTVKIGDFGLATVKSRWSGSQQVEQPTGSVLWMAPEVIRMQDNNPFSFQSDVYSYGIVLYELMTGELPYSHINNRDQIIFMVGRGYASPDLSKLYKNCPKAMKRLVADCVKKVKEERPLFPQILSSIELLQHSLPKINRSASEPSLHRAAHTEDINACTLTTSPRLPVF
The target in assay [17] is Serine/threonine-protein kinase B-raf (Homo sapiens) (UniProt P15056). Conditions: at 0.1 µM.
Serine/threonine-protein kinase B-raf (Homo sapiens), sequence (P15056 whole entry): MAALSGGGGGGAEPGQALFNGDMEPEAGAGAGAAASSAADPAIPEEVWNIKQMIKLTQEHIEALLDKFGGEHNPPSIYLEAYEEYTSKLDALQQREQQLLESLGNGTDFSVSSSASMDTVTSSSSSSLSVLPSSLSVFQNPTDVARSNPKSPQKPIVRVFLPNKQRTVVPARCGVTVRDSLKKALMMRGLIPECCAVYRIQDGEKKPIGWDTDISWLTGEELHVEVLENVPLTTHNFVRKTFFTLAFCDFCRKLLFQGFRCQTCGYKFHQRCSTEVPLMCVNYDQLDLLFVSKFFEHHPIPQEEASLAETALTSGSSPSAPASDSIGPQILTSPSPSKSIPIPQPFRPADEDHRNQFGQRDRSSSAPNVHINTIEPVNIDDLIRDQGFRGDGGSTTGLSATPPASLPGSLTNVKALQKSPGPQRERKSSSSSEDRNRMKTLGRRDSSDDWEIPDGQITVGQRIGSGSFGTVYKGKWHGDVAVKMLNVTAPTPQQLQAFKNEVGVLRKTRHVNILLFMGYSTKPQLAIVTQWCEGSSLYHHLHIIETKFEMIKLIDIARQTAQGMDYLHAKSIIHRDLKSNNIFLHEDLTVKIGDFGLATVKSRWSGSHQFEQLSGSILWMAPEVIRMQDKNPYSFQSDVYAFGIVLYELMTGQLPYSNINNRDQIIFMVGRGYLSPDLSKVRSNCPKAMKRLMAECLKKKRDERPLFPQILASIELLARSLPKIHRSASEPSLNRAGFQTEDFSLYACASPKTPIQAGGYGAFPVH
The target is the same in assay [18]. Particulars: at 1 µM.
In assay [19] the test system is Serine/threonine-protein kinase B-raf (Homo sapiens), P15056 [V600E]. Particulars: at 0.1 µM.
Serine/threonine-protein kinase B-raf (Homo sapiens), P15056 [V600E], sequence (P15056 whole entry V600E): as the sequence (P15056 whole entry) above, with V600E counted along it
The test system is the same in assay [20]. Conditions: at 1 µM.

From ChEMBL document CHEMBL1961873, “Compounds: GSK PKIS; Assays: Nanosyn kinase panel” (2012) come the findings set out here.

Fibroblast growth factor receptor 4 (Homo sapiens), sequence (P22455 22-802 limits assumed): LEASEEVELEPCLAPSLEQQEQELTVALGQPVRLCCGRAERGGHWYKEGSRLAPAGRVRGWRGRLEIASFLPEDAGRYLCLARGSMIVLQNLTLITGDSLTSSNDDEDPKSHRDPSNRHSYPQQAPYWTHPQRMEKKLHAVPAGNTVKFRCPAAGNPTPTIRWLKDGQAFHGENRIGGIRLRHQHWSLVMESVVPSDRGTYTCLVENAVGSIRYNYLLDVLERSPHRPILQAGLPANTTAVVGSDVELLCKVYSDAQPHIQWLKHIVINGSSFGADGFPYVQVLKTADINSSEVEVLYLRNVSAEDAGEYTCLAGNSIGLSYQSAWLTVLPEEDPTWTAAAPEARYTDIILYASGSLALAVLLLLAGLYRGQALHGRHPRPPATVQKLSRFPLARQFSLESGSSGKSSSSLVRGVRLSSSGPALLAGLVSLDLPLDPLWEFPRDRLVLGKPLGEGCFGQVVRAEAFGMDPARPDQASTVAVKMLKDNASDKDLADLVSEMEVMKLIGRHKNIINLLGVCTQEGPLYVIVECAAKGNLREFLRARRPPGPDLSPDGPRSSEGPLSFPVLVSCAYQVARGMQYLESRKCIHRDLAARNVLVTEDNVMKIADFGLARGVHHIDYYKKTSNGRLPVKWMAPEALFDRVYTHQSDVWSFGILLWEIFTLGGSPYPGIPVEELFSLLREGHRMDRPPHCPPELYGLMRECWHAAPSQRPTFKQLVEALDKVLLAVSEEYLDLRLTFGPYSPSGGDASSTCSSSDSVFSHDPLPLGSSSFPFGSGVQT
Tyrosine-protein kinase Fgr (Homo sapiens), sequence (P09769 2-529 limits assumed): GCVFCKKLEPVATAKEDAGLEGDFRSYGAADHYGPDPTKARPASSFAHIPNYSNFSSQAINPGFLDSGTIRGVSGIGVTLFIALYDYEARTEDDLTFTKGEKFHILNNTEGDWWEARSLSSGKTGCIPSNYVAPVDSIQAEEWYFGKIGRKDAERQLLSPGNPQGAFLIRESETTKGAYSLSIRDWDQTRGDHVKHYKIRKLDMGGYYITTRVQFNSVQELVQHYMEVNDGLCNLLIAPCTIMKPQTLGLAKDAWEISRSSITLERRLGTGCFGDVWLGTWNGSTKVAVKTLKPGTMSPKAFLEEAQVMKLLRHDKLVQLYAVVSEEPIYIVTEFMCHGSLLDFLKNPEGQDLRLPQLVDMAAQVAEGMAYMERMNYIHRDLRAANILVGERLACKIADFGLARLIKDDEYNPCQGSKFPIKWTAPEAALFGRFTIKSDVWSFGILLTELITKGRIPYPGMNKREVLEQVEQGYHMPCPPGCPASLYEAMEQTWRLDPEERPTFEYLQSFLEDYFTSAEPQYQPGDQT
Vascular endothelial growth factor receptor 1 (Homo sapiens), sequence (P17948 whole entry): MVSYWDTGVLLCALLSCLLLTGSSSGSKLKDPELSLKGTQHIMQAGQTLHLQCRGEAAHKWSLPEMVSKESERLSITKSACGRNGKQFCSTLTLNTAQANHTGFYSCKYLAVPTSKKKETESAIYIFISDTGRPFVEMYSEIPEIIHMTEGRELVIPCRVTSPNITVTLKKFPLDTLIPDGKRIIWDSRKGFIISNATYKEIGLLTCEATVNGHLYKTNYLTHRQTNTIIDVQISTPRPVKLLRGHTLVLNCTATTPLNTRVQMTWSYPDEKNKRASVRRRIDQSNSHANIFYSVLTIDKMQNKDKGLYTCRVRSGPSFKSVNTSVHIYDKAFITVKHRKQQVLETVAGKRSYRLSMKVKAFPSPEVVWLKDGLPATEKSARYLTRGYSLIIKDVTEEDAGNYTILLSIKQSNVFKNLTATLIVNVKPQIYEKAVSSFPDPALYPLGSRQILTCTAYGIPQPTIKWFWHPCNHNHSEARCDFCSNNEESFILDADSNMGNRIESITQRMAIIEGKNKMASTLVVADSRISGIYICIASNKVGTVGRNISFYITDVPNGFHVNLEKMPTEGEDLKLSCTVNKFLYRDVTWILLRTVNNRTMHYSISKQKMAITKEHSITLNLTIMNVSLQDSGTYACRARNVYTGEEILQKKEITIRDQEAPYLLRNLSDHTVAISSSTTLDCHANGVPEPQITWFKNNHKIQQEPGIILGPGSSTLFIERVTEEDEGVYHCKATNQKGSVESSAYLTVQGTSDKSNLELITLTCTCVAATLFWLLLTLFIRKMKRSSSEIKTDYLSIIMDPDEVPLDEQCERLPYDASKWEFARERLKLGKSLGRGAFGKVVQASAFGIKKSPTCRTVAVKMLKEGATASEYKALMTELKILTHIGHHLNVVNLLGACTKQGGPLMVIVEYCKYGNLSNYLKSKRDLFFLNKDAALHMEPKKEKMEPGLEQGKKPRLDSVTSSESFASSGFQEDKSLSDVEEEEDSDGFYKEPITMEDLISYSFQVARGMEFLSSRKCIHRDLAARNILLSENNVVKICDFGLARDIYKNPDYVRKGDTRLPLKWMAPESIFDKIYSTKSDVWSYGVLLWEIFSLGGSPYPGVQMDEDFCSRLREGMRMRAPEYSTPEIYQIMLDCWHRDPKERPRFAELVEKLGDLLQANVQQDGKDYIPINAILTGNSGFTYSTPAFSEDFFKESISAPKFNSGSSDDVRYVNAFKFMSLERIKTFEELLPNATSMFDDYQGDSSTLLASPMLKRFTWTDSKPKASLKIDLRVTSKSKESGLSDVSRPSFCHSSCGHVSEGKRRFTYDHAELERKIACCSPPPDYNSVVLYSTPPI

For `CCn1cc(-c2ccnc3[nH]ccc23)c(-c2cccc(NC(=O)Nc3ccc(OCc4ccccc4)cc3)c2)n1`, the inhibition is 3.27% in assay [1]; 7.42% in assay [2]; 34.1% in assay [3]; -3.05% in assay [4]; 2.9% in assay [5]; -1.9% in assay [6]. The inhibition was -2.19% in [7]; -9.12% in assay [8]; 0.52% in [9]; 0.03% in assay [10]; 1.53% in assay [11]; 1.1% in assay [12]. The inhibition in assay [13] was 24.8%; in [14], -0.61%; in assay [15] it was 2.51%; in [16], 4.65%.
On to `NC(=O)c1sc(-n2cnc3ccc(C(F)(F)F)cc32)cc1OCc1ccccc1Br`, for which the inhibition in [1] stood at 2.14%; in assay [2], 3.5%; in assay [3], 1.54%; in assay [4] it was 1.4%; in assay [5], 4.1%; in assay [6] it was 1.91%. The inhibition in assay [7] was 1.02%; in assay [8] it was -2.48%; in [9], -3.62%; in assay [10] it was 3.13%; in assay [11], 2.95%; in assay [12], 2.93%. In addition, the inhibition in assay [13] worked out at 6.95%; in assay [14], 2.64%; in assay [15], 2.31%; in assay [17], 6.14%; in assay [18], 7.4%; in [19] it was 5.99%. Moreover, the values for the inhibition in assay [20] and in assay [16] were 6.42% and -1.07%, respectively.
In the case of `CCCN1CCC(c2ccc(Nc3nc(Nc4cc(F)ccc4C(N)=O)c4cc[nH]c4n3)c(OC)c2)CC1`, the inhibition is 12.4% in [1]; 6.28% in [2]; 7.49% in assay [3]; 0.21% in [4]; 0.37% in [5]; 4.46% in assay [6]. Besides, the inhibition in [7] was 20.3%; in assay [8], 6.01%; in assay [9] it was -2.78%; in assay [10], 3.47%; in assay [11], 18.4%; in assay [12], 5.76%. Besides, the inhibition in assay [13] was 19.3%; in assay [15] it was 29.3%; in [17], 9.61%; in assay [18] it was 37.6%; in assay [19], 10.1%; in assay [20], 37.4%. In addition, in [16], the inhibition came out at 7.25%.
For `COC(=O)Nc1nc2ccc(S(=O)(=O)c3ccc(NC(=O)Nc4cc(C(F)(F)F)ccc4F)cc3)cc2[nH]1`, the inhibition is 0.83% in assay [1]; 0.25% in [2]; 6.79% in assay [3]; 0.68% in assay [4]; -0.67% in [5]; -0.31% in assay [6]. For the same compound, the inhibition was 3.96% in assay [7]; -2.76% in assay [8]; 0.09% in assay [9]; 0.25% in [10]; 2.45% in assay [11]; 1.97% in assay [12]. Further, the inhibition in assay [13] was -2.4%; in assay [14], 2.44%; in [15] it was 3.21%; in assay [17], 3.07%; in assay [18], 3.12%; in [19], 3.61%. In addition, the inhibition in [20] is 4.39%; in [16] it was -1.21%.
As for `COc1ccc2c(-c3ccnc(Nc4cccc(OC(F)(F)F)c4)n3)cnn2n1`, the inhibition in assay [1] was found to be 0.68%; in assay [2] it was 5.29%; in assay [3], 7.16%; in assay [4], 1.57%; in assay [5], 7.39%; in [6], 3.4%. The inhibition is 14.3% in assay [7]; 3.59% in assay [8]; -2.09% in assay [9]; 4.51% in [10]; 7.73% in assay [11]; 2.47% in assay [12]. The inhibition in assay [13] is 6.34%; in [14], 0.87%; in assay [15] it was 3.62%; in assay [17], 6.94%; in assay [18] it was 7.89%; in assay [19] it was 5.16%. Besides, the inhibition was determined as 6.12% in assay [20] and 1.54% in assay [16].
Regarding `COc1ccc(-c2nn3ncccc3c2-c2ccnc(Nc3ccc4c(c3)OCCO4)n2)cc1`, the inhibition was 1.91% in [1]; 47.9% in assay [2]; 79.8% in assay [3]; 4.09% in assay [4]; 26.8% in [5]; -1.66% in [6]. The inhibition in [7] is -0.57%; in [8] it was -7.3%; in [9], -1.85%; in assay [10], -0.58%; in assay [11] it was 9.92%; in assay [12], 79.3%. Also, the inhibition was 95.8% in assay [13]; -0.83% in assay [15]; 2.67% in [17]; 5.07% in [18]; 1.25% in assay [19]; 4.88% in assay [20]. Moreover, the inhibition in [16] is -0.5%.
In the case of `COc1ccc(-c2cc(-c3c[nH]nc3-c3ccccn3)ccn2)cc1`, the inhibition in assay [1] is 6.88%; in [2] it was 5.33%; in [3], 4.21%; in [4] it was 3.66%; in assay [5] it was 8.02%; in [6] it was 3.81%. For the same compound, the inhibition in assay [8] was 1.47%; in assay [9] it was -4.16%; in [10] it was 2.81%; in assay [11] it was 4.46%; in assay [12], 3.5%; in [13], 7.41%. For the same compound, the inhibition worked out at 1.69% in assay [14]; 2.09% in assay [15]; 7.54% in assay [17]; 6.98% in [18]; 7.82% in assay [19]; 6.42% in assay [20]. Also, the inhibition in assay [16] stood at 0.24%.
